# Results published in PMC8384837, “Expanding the binding specificity for RNA recognition by a PUF domain”.
# Substitutions are numbered along the chain they refer to.
# Legend:
# Test in all cases: yeast three-hybrid, YBZ-1, SC-Leu-His + 0.5 mM 3-AT, 4 days
# Conditions in all cases: tags: N-Gal4 AD-HA kept; label: inside an RPR1-promoter hybrid RNA with tandem MS2 sites; ssRNA
# PUM1 PUF domain R5-RHS = PUM1 PUF domain R5-RHS (Homo sapiens, UniProt Q14671 828-1176, C1007R;R1008H;Q1011S)
# How it was run: (§1)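 Pumilio-1 PUF domain libraries, randomized (NNK) at the three base-contacting residues of each repeat, were co-expressed with matching RNA elements from a centromeric plasmid in strain YBZ-1 (LexA–MS2 coat fusion, HIS3 reporter). Transformants were plated on SC-Leu (input) and SC-Leu-His + 0.5 mM 3-AT (selection) for four days, and repeat regions were PCR-amplified and Illumina-sequenced. The interaction score is the log2 change in variant frequency from input to selection, with pseudocount 1 where absent.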
# PUM1 PUF domain R5-KFS = PUM1 PUF domain R5-KFS (Homo sapiens, UniProt Q14671 828-1176, C1007K;R1008F;Q1011S)
# How it was run: as §1
# PUM1 PUF domain R5-RWF = PUM1 PUF domain R5-RWF (Homo sapiens, UniProt Q14671 828-1176, C1007R;R1008W;Q1011F)
# PUM1 PUF domain R5-RWF, sequence (Q14671 828-1176 C1007R/R1008W/Q1011F): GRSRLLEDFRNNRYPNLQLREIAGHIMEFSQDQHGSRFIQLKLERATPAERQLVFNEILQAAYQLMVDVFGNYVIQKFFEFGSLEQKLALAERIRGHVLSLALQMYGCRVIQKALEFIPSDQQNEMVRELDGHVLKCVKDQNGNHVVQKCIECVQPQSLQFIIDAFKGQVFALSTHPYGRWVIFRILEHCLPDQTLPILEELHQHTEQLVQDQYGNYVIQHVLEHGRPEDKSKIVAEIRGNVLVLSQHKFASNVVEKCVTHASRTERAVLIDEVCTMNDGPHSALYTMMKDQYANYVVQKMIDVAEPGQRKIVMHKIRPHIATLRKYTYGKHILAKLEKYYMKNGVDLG
# How it was run: as §1
# PUM1 PUF domain R5-WHV = PUM1 PUF domain R5-WHV (Homo sapiens, UniProt Q14671 828-1176, C1007W;R1008H;Q1011V)
# How it was run: as §1
# PUM1 PUF domain R5-DRT = PUM1 PUF domain R5-DRT (Homo sapiens, UniProt Q14671 828-1176, C1007D;Q1011T)
# How it was run: as §1
# PUM1 PUF domain R3-VRA = PUM1 PUF domain R3-VRA (Homo sapiens, UniProt Q14671 828-1176, C935V;Q939A)
# How it was run: as §1
# PUM1 PUF domain R3-SCR = PUM1 PUF domain R3-SCR (Homo sapiens, UniProt Q14671 828-1176, C935S;R936C;Q939R)
# How it was run: as §1
# PUM1 PUF domain R3-LSE = PUM1 PUF domain R3-LSE (Homo sapiens, UniProt Q14671 828-1176, C935L;R936S;Q939E)
# PUM1 PUF domain R3-LSE, sequence (Q14671 828-1176 C935L/R936S/Q939E): as the sequence (Q14671 828-1176 C1007R/R1008W/Q1011F) above, with C108L, R109S, Q112E, R180C, W181R, F184Q counted along it
# How it was run: as §1
# PUM1 PUF domain R3-GPD = PUM1 PUF domain R3-GPD (Homo sapiens, UniProt Q14671 828-1176, C935G;R936P;Q939D)
# How it was run: as §1
# PUM1 PUF domain R3-MCR = PUM1 PUF domain R3-MCR (Homo sapiens, UniProt Q14671 828-1176, C935M;R936C;Q939R)
# How it was run: as §1
# PUM1 PUF domain R5-RFQ = PUM1 PUF domain R5-RFQ (Homo sapiens, UniProt Q14671 828-1176, C1007R;R1008F)
# How it was run: as §1
# PUM1 PUF domain R4-CNV = PUM1 PUF domain R4-CNV (Homo sapiens, UniProt Q14671 828-1176, N971C;H972N;Q975V)
# How it was run: as §1
# PUM1 PUF domain R8-LFQ = PUM1 PUF domain R8-LFQ (Homo sapiens, UniProt Q14671 828-1176, N1122L;Y1123F)
# PUM1 PUF domain R8-LFQ, sequence (Q14671 828-1176 N1122L/Y1123F): as the sequence (Q14671 828-1176 C1007R/R1008W/Q1011F) above, with R180C, W181R, F184Q, N295L, Y296F counted along it
# How it was run: as §1
# PUM1 PUF domain R6-MHR = target: T1, PUM1 PUF domain R6-MHR (Homo sapiens, UniProt Q14671 828-1176, N1043M;Y1044H;Q1047R)
# T1 sequence: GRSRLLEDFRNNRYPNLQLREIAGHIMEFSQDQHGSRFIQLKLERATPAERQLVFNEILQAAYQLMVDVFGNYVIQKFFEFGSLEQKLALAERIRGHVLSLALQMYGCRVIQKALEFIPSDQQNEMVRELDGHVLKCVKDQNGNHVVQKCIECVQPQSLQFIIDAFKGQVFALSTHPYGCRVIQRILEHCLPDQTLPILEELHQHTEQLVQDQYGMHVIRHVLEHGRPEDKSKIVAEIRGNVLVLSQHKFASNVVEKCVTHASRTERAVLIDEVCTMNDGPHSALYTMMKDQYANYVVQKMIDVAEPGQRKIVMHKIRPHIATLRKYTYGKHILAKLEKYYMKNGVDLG
# How it was run: as §1
# PUM1 PUF domain R5-DHC = PUM1 PUF domain R5-DHC (Homo sapiens, UniProt Q14671 828-1176, C1007D;R1008H;Q1011C)
# How it was run: as §1
# PUM1 PUF domain R4-NRN = PUM1 PUF domain R4-NRN (Homo sapiens, UniProt Q14671 828-1176, H972R;Q975N)
# How it was run: as §1
# PUM1 PUF domain R5-GHS = PUM1 PUF domain R5-GHS (Homo sapiens, UniProt Q14671 828-1176, C1007G;R1008H;Q1011S)
# How it was run: as §1
# PUM1 PUF domain R6-TFS = target: T2, PUM1 PUF domain R6-TFS (Homo sapiens, UniProt Q14671 828-1176, N1043T;Y1044F;Q1047S)
# T2 sequence: T1 sequence with M216T, H217F, R220S
# How it was run: as §1
# PUM1 PUF domain R7-KGQ = PUM1 PUF domain R7-KGQ (Homo sapiens, UniProt Q14671 828-1176, S1079K;N1080G;E1083Q)
# PUM1 PUF domain R7-KGQ, sequence (Q14671 828-1176 S1079K/N1080G/E1083Q): as the sequence (Q14671 828-1176 C1007R/R1008W/Q1011F) above, with R180C, W181R, F184Q, S252K, N253G, E256Q counted along it
# How it was run: as §1
# PUM1 PUF domain R7-RQN = PUM1 PUF domain R7-RQN (Homo sapiens, UniProt Q14671 828-1176, S1079R;N1080Q;E1083N)
# PUM1 PUF domain R7-RQN, sequence (Q14671 828-1176 S1079R/N1080Q/E1083N): as the sequence (Q14671 828-1176 C1007R/R1008W/Q1011F) above, with R180C, W181R, F184Q, S252R, N253Q, E256N counted along it
# How it was run: as §1
sequence,measurement,setting,value
GGCUAGAACUAGUGGAUCCCCCGGCGCCCGGCGGCUCGAGCCCGGGUAAGUGUUAAUAGUCUGCAUGCCGCCGGGCGCCAUGCCUGCAGGUCGACUCUAGAAAACAUG,binding signal,PUM1 PUF domain R5-RHS,5.74 log2 enrichment (interaction score)
same,binding signal,PUM1 PUF domain R5-KFS,5.06 log2 enrichment (interaction score)
same,binding signal,PUM1 PUF domain R5-RWF,4.13 log2 enrichment (interaction score)
GGCUAGAACUAGUGGAUCCCCCGGCGCCCGGCGGCUCGAGCCCGGGUAAGUGUCAAUAGUCUGCAUGCCGCCGGGCGCCAUGCCUGCAGGUCGACUCUAGAAAACAUG,binding signal,PUM1 PUF domain R5-RHS,5.1 log2 enrichment (interaction score)
same,binding signal,PUM1 PUF domain R5-KFS,5.16 log2 enrichment (interaction score)
same,binding signal,PUM1 PUF domain R5-WHV,2.8 log2 enrichment (interaction score)
same,binding signal,PUM1 PUF domain R5-DRT,1.84 log2 enrichment (interaction score)
GGCUAGAACUAGUGGAUCCCCCGGCGCCCGGCGGCUCGAGCCCGGGUAAGUGUAAGUAGUCUGCAUGCCGCCGGGCGCCAUGCCUGCAGGUCGACUCUAGAAAACAUG,binding signal,PUM1 PUF domain R3-VRA,1.39 log2 enrichment (interaction score)
same,binding signal,PUM1 PUF domain R3-SCR,3.4 log2 enrichment (interaction score)
same,binding signal,PUM1 PUF domain R3-LSE,2.76 log2 enrichment (interaction score)
GGCUAGAACUAGUGGAUCCCCCGGCGCCCGGCGGCUCGAGCCCGGGUAAGUGUAAUUAGUCUGCAUGCCGCCGGGCGCCAUGCCUGCAGGUCGACUCUAGAAAACAUG,binding signal,PUM1 PUF domain R3-GPD,3.07 log2 enrichment (interaction score)
same,binding signal,PUM1 PUF domain R3-SCR,3.35 log2 enrichment (interaction score)
same,binding signal,PUM1 PUF domain R3-MCR,4.47 log2 enrichment (interaction score)
GGCUAGAACUAGUGGAUCCCCCGGCGCCCGGCGGCUCGAGCCCGGGUAAGUGUGAAUAGUCUGCAUGCCGCCGGGCGCCAUGCCUGCAGGUCGACUCUAGAAAACAUG,binding signal,PUM1 PUF domain R5-RFQ,3.05 log2 enrichment (interaction score)
same,binding signal,PUM1 PUF domain R5-RHS,3.89 log2 enrichment (interaction score)
same,binding signal,PUM1 PUF domain R5-DRT,2.11 log2 enrichment (interaction score)
GGCUAGAACUAGUGGAUCCCCCGGCGCCCGGCGGCUCGAGCCCGGGUAAGUGUAUAUAGUCUGCAUGCCGCCGGGCGCCAUGCCUGCAGGUCGACUCUAGAAAACAUG,binding signal,PUM1 PUF domain R4-CNV,3.21 log2 enrichment (interaction score)
GGCUAGAACUAGUGGAUCCCCCGGCGCCCGGCGGCUCGAGCCCGGGUAAGCGUAAAUAGUCUGCAUGCCGCCGGGCGCCAUGCCUGCAGGUCGACUCUAGAAAACAUG,binding signal,PUM1 PUF domain R8-LFQ,2.86 log2 enrichment (interaction score)
GGCUAGAACUAGUGGAUCCCCCGGCGCCCGGCGGCUCGAGCCCGGGUAAGUGUAAAUAGUCUGCAUGCCGCCGGGCGCCAUGCCUGCAGGUCGACUCUAGAAAACAUG,binding signal,PUM1 PUF domain R3-GPD,1.39 log2 enrichment (interaction score)
same,binding signal,PUM1 PUF domain R6-MHR,5.76 log2 enrichment (interaction score)
same,binding signal,PUM1 PUF domain R5-RFQ,2.95 log2 enrichment (interaction score)
same,binding signal,PUM1 PUF domain R5-RHS,4.26 log2 enrichment (interaction score)
same,binding signal,PUM1 PUF domain R3-VRA,3.97 log2 enrichment (interaction score)
same,binding signal,PUM1 PUF domain R5-DHC,2.98 log2 enrichment (interaction score)
same,binding signal,PUM1 PUF domain R4-NRN,2.83 log2 enrichment (interaction score)
same,binding signal,PUM1 PUF domain R4-CNV,0.77 log2 enrichment (interaction score)
same,binding signal,PUM1 PUF domain R5-KFS,4.28 log2 enrichment (interaction score)
same,binding signal,PUM1 PUF domain R5-GHS,3.25 log2 enrichment (interaction score)
same,binding signal,PUM1 PUF domain R5-WHV,1.26 log2 enrichment (interaction score)
same,binding signal,PUM1 PUF domain R6-TFS,4.51 log2 enrichment (interaction score)
same,binding signal,PUM1 PUF domain R5-DRT,2.42 log2 enrichment (interaction score)
GGCUAGAACUAGUGGAUCCCCCGGCGCCCGGCGGCUCGAGCCCGGGUAAGUUUAAAUAGUCUGCAUGCCGCCGGGCGCCAUGCCUGCAGGUCGACUCUAGAAAACAUG,binding signal,PUM1 PUF domain R7-KGQ,5.56 log2 enrichment (interaction score)
same,binding signal,PUM1 PUF domain R7-RQN,3.78 log2 enrichment (interaction score)
GGCUAGAACUAGUGGAUCCCCCGGCGCCCGGCGGCUCGAGCCCGGGUAAGUCUAAAUAGUCUGCAUGCCGCCGGGCGCCAUGCCUGCAGGUCGACUCUAGAAAACAUG,binding signal,PUM1 PUF domain R7-RQN,0.64 log2 enrichment (interaction score)
GGCUAGAACUAGUGGAUCCCCCGGCGCCCGGCGGCUCGAGCCCGGGUAAGUGUACAUAGUCUGCAUGCCGCCGGGCGCCAUGCCUGCAGGUCGACUCUAGAAAACAUG,binding signal,PUM1 PUF domain R4-CNV,2.79 log2 enrichment (interaction score)
